Measured values as given in PubChem BioAssay AID624330 (Southern Research Specialized Biocontainment Screening …, 2012).
The whole screen tested about 340,000 compounds, of which about 2,100 (0.62%) were called active.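 The calls were made as follows: active = first-screen hits whose inhibition reached a set limit at any dose in the follow-up dose series; inconclusive = inhibition above the set first-screen limit but never retested; inactive = the rest.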 Only a sample is shown. Entries with a potency or affinity are not part of this list.

These molecules were tested against Rac GTPase-activating protein 1 (Homo sapiens) (UniProt Q9H0H5) (assay: MgcRacGAP GTPase-activating activity inhibitors, confirmation, biochemical, ADP Hunter fluorescence, primary and confirmatory (AID 624330;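 also: fluorescence reports GDP produced by GAP-driven GTP hydrolysis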)). Conditions: MgcRacGAP-stimulated Rac1 GTP hydrolysis, at 30 µM, active compounds read high, GST-tagged Rac1 F28L mutant substrate.
Sequence of Rac GTPase-activating protein 1 (Homo sapiens) (Q9H0H5 whole entry, looked up): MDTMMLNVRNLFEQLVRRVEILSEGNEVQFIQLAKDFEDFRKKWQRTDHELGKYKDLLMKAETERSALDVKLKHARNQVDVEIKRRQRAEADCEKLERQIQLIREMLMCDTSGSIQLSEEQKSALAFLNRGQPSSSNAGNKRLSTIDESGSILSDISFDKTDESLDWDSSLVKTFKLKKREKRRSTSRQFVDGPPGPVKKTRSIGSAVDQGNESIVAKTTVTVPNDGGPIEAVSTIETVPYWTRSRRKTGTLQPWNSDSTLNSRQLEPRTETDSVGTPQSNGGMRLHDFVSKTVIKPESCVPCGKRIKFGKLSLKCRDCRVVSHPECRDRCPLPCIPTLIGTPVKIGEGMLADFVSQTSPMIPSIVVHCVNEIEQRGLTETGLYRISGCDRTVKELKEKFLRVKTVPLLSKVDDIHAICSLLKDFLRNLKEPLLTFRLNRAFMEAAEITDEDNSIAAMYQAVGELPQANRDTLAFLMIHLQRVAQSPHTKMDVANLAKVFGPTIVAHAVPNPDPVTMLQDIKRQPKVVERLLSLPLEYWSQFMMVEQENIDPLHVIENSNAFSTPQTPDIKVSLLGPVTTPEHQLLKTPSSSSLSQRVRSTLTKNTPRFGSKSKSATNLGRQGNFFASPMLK

| SMILES | inhibition |
| --- | --- |
| CCCC(c1nnnn1CCOC)N(Cc1cc2cc(C)c(C)cc2[nH]c1=O)CC1CCCO1 (centres undefined) | 1.47% (inactive) |
| COc1cc(Br)c(CN2CCCN(C)CC2)cc1OC | 5.08% (inactive) |
| COc1ccc(CN2CCCCCC2)c(C)c1C | 11.4% (inactive) |
| COc1cc(OC)c(CN2CCCCCCC2)cc1Br | 14.3% (inactive) |
| COc1ccc(CN2CCSCC2)c(OC)c1C | 28.9% (inactive) |
| CC(=O)N1CCSc2ccc(S(=O)(=O)Nc3ccc(C)cc3)cc21 | 8.81% (inactive) |
| CC(C(=O)Nc1ccccc1-c1ccccc1)N1CCCCC1 (centres undefined) | 0.68% (inactive) |
| CN1CCN(C(=O)CCC(=O)c2ccc(F)cc2)CC1 | 7.21% (inactive) |
| COc1ccc(NC(=O)c2ccc3c(c2)C(=O)N(Cc2cccnc2)C3=O)cc1 | 9.43% (inactive) |
| COc1ccc(CN2C(=O)c3ccccc3C2=O)cc1 | -0.09% (inactive) |
| CC1S/C(=N/N=C/c2cccs2)NC1=O (centres undefined) | -9.62% (inactive) |
| O=[N+]([O-])c1ccccc1Nc1ccccc1 | 5.61% (inactive) |
| Nc1cc([N+](=O)[O-])ccc1Nc1ccccc1 | 15.2% (inactive) |
| Nc1ccc(Nc2ccc([N+](=O)[O-])cc2[N+](=O)[O-])cc1 | 25.4% (inactive) |
| O=[N+]([O-])c1ccccc1Nc1ccccc1[N+](=O)[O-] | -9.22% (inactive) |
| CCCCOc1ccccc1N1CCN(CCCN2C(=O)C3CCCN3C2=O)CC1 (centres undefined) | 9.54% (inactive) |
| Cc1c2cnn(CC(=O)NCCCN3CCCCC3C)c(=O)c2c(C)n1Cc1ccccc1 (centres undefined) | 8.86% (inactive) |
| Clc1ccc2c(c1)Nc1ccccc1CC2 | 9.56% (inactive) |
| O=C1CCc2ccccc2N1 | 3.09% (inactive) |
| CCn1c(COc2ccc(=O)n(-c3ccccc3)n2)nnc1SC | 7.04% (inactive) |

| SMILES | inhibition |
| --- | --- |
| COc1cccc2c1C(=O)c1c(O)c3c(c(O)c1C2=O)CC(O)(C(C)=O)CC3OC1CC(O)C(O)C(C)O1 (centres undefined) | 11.6% (inactive) |
| CCCCC(=O)OCC(=O)C1(O)Cc2c(O)c3c(c(O)c2C(OC2CC(NC(=O)C(F)(F)F)C(O)C(C)O2)C1)C(=O)c1c(OC)cccc1C3=O (centres undefined) | 6.09% (inactive) |
| COc1cccc2c1C(=O)c1c(O)c3c(c(O)c1C2=O)CC(O)(C(=O)CO)CC3OC1CC(N(C)C)C(O)C(C)O1 (centres undefined) | 20.6% (inactive) |
| COc1cccc2c1C(=O)c1c(O)c3c(c(O)c1C2=O)C[C@](O)(C(C)=O)C[C@H]3O[C@@H]1C[C@@H](N)[C@@H](O)[C@@H](C)O1 | 21.3% (inactive) |
| COc1cccc2c1C(=O)c1c(O)c3c(c(O)c1C2=O)CC(O)(C(C)=O)CC3OC1CC(N(C)C)C(O)C(C)O1 (centres undefined) | 16.8% (inactive) |
| C/C(=N\NC(=O)c1ccc(Cl)c(Cl)c1)c1cccc(NC(=O)C(C)C)c1 | 10% (inactive) |
| CCCn1c2c(c(O)c(C(=O)NCc3ccccc3)c1=O)CCCC2 | 0.77% (inactive) |
| COCCCN(C(=O)CSCC(=O)Nc1ccc(C)cc1)c1c(N)n(Cc2ccccc2)c(=O)[nH]c1=O | 8.76% (inactive) |
| COc1cc(NC(=O)CN2C(=O)NC(CC(C)C)C2=O)cc(OC)c1OC (centres undefined) | 6.04% (inactive) |
| CC1(C)C(=O)Nc2ccccc2N1C(=O)CN1C(=O)NC(CCc2ccccc2)C1=O (centres undefined) | 2.92% (inactive) |
| Cc1cc(C)cc(NC(=O)COC(=O)CCCNC(=O)c2ccc(Cl)cc2)c1 | 3.85% (inactive) |
| COc1ccc(CCNC(=O)c2ccc(N3CCCC3=O)cc2)cc1OC | 12.5% (inactive) |
| COc1ccc(-c2nnn(CC(=O)N(CC(=O)NCCC(C)C)c3ccccc3)n2)cc1OC | 1.41% (inactive) |
| COc1ccc(-c2[nH]ncc2-c2ccc(Cl)cc2)c(O)c1 | 11.8% (inactive) |
| Oc1ccc(-c2[nH]ncc2-c2ccc(Br)cc2)c(O)c1 | 26.8% (inactive) |
| CC(C)(C)c1ccc(C(=O)N/C(=C\c2ccco2)C(=O)Nc2ccccc2C(=O)O)cc1 | 7.9% (inactive) |
| C[C@H](NC(=O)C1CCN(S(=O)(=O)c2ccccc2)CC1)C(=O)NC1CC1 | 4.17% (inactive) |
| O=C(NCc1ccc2c(c1)OCO2)c1cc(-c2ccccc2)c(N2CCOCC2)s1 | 11.5% (inactive) |
| Cc1ccc(NC2CCCN(C(=O)CCC3=NNC(=O)CC3)C2)cc1C (centres undefined) | 11.1% (inactive) |
| COc1ccc(N2CCN(C(=O)C3=NNC(=O)CC3)CC2)cc1 | 4.93% (inactive) |

| SMILES | inhibition |
| --- | --- |
| COc1ccc(C(=O)C2CCCN(C(=O)CCC3=NNC(=O)CC3)C2)c(C)c1 (centres undefined) | -12.3% (inactive) |
| O=C1CCC(C(=O)N2CCCC(Nc3ccc(F)cc3)C2)=NN1 (centres undefined) | 13.7% (inactive) |
| O=C(O)c1ccc(S(=O)(=O)N(Cc2ccc(F)cc2)C2CCCCC2)cc1 | 7.41% (inactive) |
| O=C(Nc1ccc(N2CCOCC2)nc1)c1ccc(F)cc1 | 3.12% (inactive) |
| COc1ccc2cc(/C=N/NC(=O)c3c(Cl)cnn3C)c(Cl)nc2c1 | 3.85% (inactive) |
| Clc1ccc(/C=N/Nc2ncnc3nc[nH]c23)cc1 | 19.8% (inactive) |
| Cc1ccc(CCNc2ncnc(Cl)c2N)cc1 | 6.24% (inactive) |
| Cc1ccc(/C=N/Nc2ncnc3nc[nH]c23)cc1 | 11.9% (inactive) |
| Nc1c(Cl)ncnc1N/N=C/c1cccnc1 | -0.02% (inactive) |
| Nc1c(Cl)ncnc1N/N=C/c1cccc(O)c1 | -2.65% (inactive) |
| COc1ccc(/C=N/Nc2ncnc(Cl)c2N)cc1OC | 9.22% (inactive) |
| Nc1c(Cl)ncnc1NCCO | 12.3% (inactive) |
| COc1cccc(/C=N/Nc2ncnc(Cl)c2N)c1O | 7.43% (inactive) |
| CC1CCc2cc(F)ccc2N1C(=O)CN1C(=O)c2ccccc2C1=O (centres undefined) | 7.46% (inactive) |
| FC(F)(F)c1ccncc1-c1nnc(C2CCCCC2)o1 | 12.4% (inactive) |
| CCCC(c1nnnn1Cc1ccc(OC)cc1)N1CCC(C(N)=O)CC1 (centres undefined) | 3.71% (inactive) |
| CC12CC(NC(=O)N1c1cccc(C(=O)N3CCN(c4ccccc4F)CC3)c1)c1ccccc1O2 (centres undefined) | 4.9% (inactive) |
| COC(=O)c1ccc(/C=N/NC(=O)C2CC(=O)N(c3ccc(OC)cc3)C2)cc1 (centres undefined) | -2.9% (inactive) |
| CN(CC(=O)Nc1ccccc1C(F)(F)F)C(=O)CN1C(=O)C2CCCCC2C1=O (centres undefined) | 8.57% (inactive) |
